Common to all, as to design: scale not given: direction of the effect not stated beside the values
Assay [1] has as its target Protein translocase subunit SecA (Escherichia coli (strain K12)) (UniProt P10408). Briefly: Assay to Identify E. coli SecA ATPase Inhibitors. The format is functional. The conditions noted are these: 30 µM.
For assay [2], the target named is T1, Ubiquitin-activating enzyme e1, putative (Leishmania donovani (strain BPK282A1)) (UniProt E9BSI1).
T1 sequence (whole entry): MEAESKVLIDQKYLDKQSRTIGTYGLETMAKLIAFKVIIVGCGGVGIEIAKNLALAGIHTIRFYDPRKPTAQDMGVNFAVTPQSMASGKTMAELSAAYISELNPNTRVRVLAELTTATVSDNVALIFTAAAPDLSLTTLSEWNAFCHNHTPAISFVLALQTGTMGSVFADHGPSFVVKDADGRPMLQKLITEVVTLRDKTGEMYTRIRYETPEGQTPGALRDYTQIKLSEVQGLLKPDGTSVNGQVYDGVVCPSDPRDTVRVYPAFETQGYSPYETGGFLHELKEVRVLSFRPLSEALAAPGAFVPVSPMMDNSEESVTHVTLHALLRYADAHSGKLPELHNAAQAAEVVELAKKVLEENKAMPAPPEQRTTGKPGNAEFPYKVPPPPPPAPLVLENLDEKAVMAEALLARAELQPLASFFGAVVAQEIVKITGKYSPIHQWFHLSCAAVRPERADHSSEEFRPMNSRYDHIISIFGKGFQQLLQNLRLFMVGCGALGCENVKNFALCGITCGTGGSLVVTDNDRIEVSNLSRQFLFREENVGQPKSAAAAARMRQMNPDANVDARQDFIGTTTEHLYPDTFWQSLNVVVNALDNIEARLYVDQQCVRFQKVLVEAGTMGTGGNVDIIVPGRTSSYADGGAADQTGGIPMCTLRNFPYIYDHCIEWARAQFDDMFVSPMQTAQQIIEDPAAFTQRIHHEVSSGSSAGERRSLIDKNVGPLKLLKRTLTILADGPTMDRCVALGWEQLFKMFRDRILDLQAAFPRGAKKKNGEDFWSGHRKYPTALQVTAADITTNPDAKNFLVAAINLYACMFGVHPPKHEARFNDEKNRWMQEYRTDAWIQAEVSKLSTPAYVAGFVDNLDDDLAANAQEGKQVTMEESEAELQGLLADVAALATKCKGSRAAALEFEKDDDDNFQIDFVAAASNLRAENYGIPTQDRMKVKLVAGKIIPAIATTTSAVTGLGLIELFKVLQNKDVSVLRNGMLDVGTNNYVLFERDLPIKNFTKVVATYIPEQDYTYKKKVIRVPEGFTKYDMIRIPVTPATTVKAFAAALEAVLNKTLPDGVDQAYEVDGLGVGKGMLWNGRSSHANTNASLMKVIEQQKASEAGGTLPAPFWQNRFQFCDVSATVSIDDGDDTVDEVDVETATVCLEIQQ
Briefly: Leishmania donovani Ubiquitin Activating Enzyme (LdE1). In kind it is functional. The conditions noted are these: 30 µM.

Assay [3] addresses AMP-activated protein kinase, AMPK (Homo sapiens) (UniProt P54646+O43741+P54619+Q9UGJ0+Q9Y478+Q13131+Q9UGI9). Briefly: AMP-dependent Kinase enzyme assay. An in vitro enzyme assay that detects ADP turnover that is directly proportional to AMPK activity. This uses naive AMPK that is activated during the assay with MK-8722. The format is functional. Conditions: 30 µM.
Assay [4] addresses Sialic acid-binding Ig-like lectin 9 (Homo sapiens) (UniProt Q9Y336). Description: Hs-Siglec9 ALPHAscreen SOP 20170721. Conditions: 10 µM.
A further assay concerns Trypanosoma cruzi. Description: Trypanosoma cruzi phosphomannomutase and mannose-1-phosphate guanylyltransferase assay. In kind it is functional. Conditions: 10 µM.
Assay [5] concerns the target T2, Arginase-2, mitochondrial (Homo sapiens) (UniProt P78540).
T2 sequence (whole entry): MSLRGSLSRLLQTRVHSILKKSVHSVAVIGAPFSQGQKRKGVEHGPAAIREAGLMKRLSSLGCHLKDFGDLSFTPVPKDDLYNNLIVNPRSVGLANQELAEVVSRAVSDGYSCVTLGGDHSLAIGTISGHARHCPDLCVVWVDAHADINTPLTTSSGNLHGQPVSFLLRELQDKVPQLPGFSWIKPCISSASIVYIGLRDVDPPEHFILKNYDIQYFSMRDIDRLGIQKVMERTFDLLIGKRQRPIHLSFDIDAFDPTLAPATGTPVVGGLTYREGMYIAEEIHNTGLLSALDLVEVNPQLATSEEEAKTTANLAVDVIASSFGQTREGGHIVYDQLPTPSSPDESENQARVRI
Briefly: in vitro enzyme assay to detect the production of urea directly proportional to the activity of Arginase II. Further: in the data most compounds retested in dose-response had high values. Conditions: 33.3 µM. The format is functional.

The target in assay [6] is T3, Proteasome subunit beta (Trypanosoma cruzi) (UniProt O96673).
T3 sequence (whole entry): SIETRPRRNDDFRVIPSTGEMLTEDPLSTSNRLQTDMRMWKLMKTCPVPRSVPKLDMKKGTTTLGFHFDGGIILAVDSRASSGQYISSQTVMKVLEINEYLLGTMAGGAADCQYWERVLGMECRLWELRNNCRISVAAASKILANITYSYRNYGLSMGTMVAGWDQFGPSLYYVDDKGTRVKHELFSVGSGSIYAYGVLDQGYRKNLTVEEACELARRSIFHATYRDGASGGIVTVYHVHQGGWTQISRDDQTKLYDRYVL
Briefly: Trypanosoma cruzi proteasome chymotrypsin-like activity (TcProtChymo) assay. Further: in the data most compounds retested in dose-response had high values. In kind it is functional. The conditions noted are these: 9.37 µM.

A further assay is filed under the species Homo sapiens. Description: To identify inhibition of the IFN signalling (Jak-Stat) pathway via expression of an eGFP reporter gene under the control of an IFN-stimulated response element (ISRE) containing MxA promoter. In kind it is functional. The conditions noted are these: 30 µM.
The target of assay [7] is T4, Tyrosyl-tRNA synthetase, putative (Trypanosoma cruzi (strain CL Brener)) (UniProt Q4DSP6).
T4 sequence (whole entry): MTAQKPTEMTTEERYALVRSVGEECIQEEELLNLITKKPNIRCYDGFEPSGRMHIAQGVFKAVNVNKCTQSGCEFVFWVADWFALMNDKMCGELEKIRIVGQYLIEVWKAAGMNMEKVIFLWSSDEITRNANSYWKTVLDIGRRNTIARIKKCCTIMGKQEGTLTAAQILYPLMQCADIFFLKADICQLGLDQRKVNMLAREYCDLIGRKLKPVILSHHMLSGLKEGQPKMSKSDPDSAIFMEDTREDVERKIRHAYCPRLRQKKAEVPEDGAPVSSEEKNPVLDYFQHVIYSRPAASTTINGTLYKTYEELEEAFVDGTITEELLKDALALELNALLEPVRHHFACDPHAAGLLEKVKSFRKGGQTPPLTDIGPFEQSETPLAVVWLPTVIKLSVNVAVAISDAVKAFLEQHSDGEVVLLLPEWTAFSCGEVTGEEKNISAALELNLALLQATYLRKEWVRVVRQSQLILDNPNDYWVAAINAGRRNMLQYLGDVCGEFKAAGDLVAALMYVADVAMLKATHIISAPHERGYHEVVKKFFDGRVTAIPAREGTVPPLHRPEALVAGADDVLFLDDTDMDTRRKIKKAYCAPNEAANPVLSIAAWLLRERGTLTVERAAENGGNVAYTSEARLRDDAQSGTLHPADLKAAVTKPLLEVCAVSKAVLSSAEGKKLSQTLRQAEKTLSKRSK
Briefly: Trypanosoma cruzi tyrosyl tRNA synthetase (TcYRS) _High Tyrosine SOP. Further: in the data most compounds retested in dose-response had high values. Conditions: 30 µM. In kind it is functional.

Assay [8] has as its target T4, Tyrosyl-tRNA synthetase, putative (Trypanosoma cruzi (strain CL Brener)). Description: Trypanosoma cruzi tyrosyl tRNA synthetase (TcYRS) SOP. In kind it is functional. The conditions noted are these: 30 µM.
Assay [9] concerns the target Chromo domain-containing protein 1 (Saccharomyces cerevisiae (strain ATCC 204508 / S288c) (Baker's yeast)) (UniProt P32657). Description: ScCHD-1 Enzyme Inhibition Assay. Further: in the data most compounds retested in dose-response had high values. The conditions noted are these: 30 µM. The format is functional.

For some assays here: Entries with a potency or affinity are not part of this list.

Chain of Sialic acid-binding Ig-like lectin 9 (Homo sapiens) (Q9Y336 whole entry): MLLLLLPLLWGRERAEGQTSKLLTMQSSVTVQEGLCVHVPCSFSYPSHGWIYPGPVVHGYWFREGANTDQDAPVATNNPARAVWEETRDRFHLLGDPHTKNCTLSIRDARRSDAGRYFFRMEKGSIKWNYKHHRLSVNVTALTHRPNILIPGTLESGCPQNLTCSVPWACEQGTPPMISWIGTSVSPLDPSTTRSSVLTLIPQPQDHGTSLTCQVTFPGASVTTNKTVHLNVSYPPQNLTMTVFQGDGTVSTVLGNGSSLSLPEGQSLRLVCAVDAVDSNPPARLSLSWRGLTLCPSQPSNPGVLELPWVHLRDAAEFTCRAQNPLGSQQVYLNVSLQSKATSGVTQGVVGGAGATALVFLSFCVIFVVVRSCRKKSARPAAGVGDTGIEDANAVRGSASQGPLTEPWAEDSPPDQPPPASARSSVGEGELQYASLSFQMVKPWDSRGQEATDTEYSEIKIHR
Chain of Protein translocase subunit SecA (Escherichia coli (strain K12)) (P10408 whole entry): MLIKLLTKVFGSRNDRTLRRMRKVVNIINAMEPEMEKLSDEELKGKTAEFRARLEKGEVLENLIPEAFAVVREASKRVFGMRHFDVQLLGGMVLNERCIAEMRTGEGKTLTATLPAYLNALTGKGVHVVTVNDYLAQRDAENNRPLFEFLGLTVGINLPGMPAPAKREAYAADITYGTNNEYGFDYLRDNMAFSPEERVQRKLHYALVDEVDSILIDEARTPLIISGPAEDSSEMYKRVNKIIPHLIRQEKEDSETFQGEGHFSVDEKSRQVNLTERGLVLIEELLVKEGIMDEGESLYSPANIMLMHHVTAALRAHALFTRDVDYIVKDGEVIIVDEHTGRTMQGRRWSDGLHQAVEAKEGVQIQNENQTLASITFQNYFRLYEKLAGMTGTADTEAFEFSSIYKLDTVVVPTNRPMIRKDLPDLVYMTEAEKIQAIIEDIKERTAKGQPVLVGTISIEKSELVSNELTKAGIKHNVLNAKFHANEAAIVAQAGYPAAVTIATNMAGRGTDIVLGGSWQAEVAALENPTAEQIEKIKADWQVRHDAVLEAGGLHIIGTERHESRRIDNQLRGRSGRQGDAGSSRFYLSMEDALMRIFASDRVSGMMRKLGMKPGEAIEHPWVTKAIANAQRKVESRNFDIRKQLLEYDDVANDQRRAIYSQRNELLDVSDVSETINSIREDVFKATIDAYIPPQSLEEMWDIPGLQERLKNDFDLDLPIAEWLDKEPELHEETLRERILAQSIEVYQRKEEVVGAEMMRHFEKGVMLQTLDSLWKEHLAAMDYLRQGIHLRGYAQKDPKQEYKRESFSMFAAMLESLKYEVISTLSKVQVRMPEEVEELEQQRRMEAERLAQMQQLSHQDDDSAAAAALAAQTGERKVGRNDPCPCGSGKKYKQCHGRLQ
Chain of Chromo domain-containing protein 1 (Saccharomyces cerevisiae (strain ATCC 204508 / S288c) (Baker's yeast)) (P32657 whole entry, the tested form may be a part): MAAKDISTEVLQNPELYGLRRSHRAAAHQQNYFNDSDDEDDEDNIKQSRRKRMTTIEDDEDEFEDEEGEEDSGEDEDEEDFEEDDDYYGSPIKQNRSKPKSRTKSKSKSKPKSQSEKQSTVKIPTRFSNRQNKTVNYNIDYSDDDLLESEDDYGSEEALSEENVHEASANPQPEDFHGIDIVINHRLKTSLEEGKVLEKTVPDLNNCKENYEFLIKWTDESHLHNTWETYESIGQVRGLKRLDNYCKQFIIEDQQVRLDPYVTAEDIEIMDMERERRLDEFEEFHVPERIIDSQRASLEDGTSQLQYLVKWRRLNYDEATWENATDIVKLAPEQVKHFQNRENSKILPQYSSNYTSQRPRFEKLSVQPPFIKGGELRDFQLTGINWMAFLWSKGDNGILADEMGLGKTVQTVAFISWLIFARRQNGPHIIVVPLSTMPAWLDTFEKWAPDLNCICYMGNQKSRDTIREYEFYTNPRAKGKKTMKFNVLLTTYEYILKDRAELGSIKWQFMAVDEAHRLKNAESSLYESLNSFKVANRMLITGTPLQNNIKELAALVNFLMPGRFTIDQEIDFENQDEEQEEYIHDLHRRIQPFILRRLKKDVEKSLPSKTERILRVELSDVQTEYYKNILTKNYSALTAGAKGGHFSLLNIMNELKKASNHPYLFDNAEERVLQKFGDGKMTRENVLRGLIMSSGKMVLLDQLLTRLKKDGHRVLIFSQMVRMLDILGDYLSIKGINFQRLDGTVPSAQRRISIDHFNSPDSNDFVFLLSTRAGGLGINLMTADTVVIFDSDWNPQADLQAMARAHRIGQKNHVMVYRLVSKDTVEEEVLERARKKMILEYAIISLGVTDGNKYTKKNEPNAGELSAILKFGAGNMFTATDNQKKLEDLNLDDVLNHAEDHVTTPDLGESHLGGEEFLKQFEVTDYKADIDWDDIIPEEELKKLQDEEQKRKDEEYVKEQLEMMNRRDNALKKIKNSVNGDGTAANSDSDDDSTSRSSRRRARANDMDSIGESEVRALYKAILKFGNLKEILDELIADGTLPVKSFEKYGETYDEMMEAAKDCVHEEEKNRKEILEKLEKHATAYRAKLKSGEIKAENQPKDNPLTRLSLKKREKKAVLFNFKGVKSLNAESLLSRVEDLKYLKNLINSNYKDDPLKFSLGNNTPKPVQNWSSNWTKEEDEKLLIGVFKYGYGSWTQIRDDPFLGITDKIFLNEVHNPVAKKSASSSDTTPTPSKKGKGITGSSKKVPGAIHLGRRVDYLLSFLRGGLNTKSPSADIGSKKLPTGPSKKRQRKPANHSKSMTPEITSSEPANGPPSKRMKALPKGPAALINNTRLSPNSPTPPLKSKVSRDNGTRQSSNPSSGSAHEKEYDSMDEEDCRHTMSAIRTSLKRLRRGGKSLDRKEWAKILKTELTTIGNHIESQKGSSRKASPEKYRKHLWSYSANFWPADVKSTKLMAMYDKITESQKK

`Cn1ccnc1CN(CCCO)C1CCCc2ccccc21` (stereo not given): the Percent Effect was -5.87% in assay [1]; 5.26% in assay [2]; 3.03% in assay [3]; 9.71% in assay [4]; 0.876% in the assay with Trypanosoma cruzi; -2.37% in assay [5]. For the same compound, the Percent Effect in [6] is 3.55%; in the assay filed under Homo sapiens, 18.1%; in [7] it was 3.19%; in assay [8] it was 7.79%; in assay [9], -0.447%.
Take `CC(=O)N1C[C@H](NC(=O)c2cscn2)[C@@H]2OCCC[C@@H]21`: the Percent Effect in assay [1] was -1.76%; in assay [2], 10.8%; in [3], 2.39%; in assay [4], -9.14%; with Trypanosoma cruzi it was -5.38%; in assay [5] it was 7.33%. In addition, the Percent Effect in [6] was 23.2%; in the assay listed under Homo sapiens, -9.35%; in assay [7], -1.08%; in [8], 10.3%; in assay [9], -0.517%.
On to `CCN(Cc1ccc2c(c1)OCCO2)C(=O)NCc1nc(C)cs1`, for which the Percent Effect in assay [1] is 0.275%; in assay [2] it was 10.4%; in assay [3] it was -0.784%; in assay [4], -5.04%; in the assay with Trypanosoma cruzi it was -0.294%; in [5] it was 4.84%. In addition, the Percent Effect in assay [6] was 14.6%; in the assay listed under Homo sapiens, 11.4%; in [7], 4.76%; in [8], 11.8%; in assay [9] it was -19.3%.
Consider `COCC1CN(C(=O)CNC(C)=O)Cc2ncnn2C1` (stereo not given), for which the Percent Effect in assay [1] was -4.16%; in [2], 7.79%; in [3] it was 5.62%; in [4], 8.97%; in the assay with Trypanosoma cruzi, 2.65%; in [5], 2.76%. The Percent Effect in assay [6] is 4.99%; in the assay filed under Homo sapiens, -13.1%; in [7], 6.45%; in [8] it was 13.6%; in assay [9], 0.679%.
Regarding `CC(=O)N1CCOCC2(CN(Cc3ccc(C)o3)CCO2)C1` (stereo not given), the Percent Effect is -8.61% in assay [1]; 2.67% in assay [2]; 0.553% in assay [3]; -4.1% in assay [4]; 0.591% in the assay on Trypanosoma cruzi; 0.699% in assay [5]. The Percent Effect was 1.67% in assay [6]; 17.8% in the assay filed under Homo sapiens; 3.19% in assay [7]; 1.28% in assay [8]; -4.82% in [9].
As to `O=C(c1ccccn1)N1CCCC(c2nccn2CC2CCC2)C1` (stereo not given), the Percent Effect in assay [1] was -7.93%; in assay [2], 0%; in assay [3] it was -15.1%; in assay [4] it was 2.39%; with Trypanosoma cruzi, -2.35%; in assay [5] it was -2.27%. In addition, the Percent Effect is 3.37% in [6]; 7.95% in the assay listed under Homo sapiens; 0% in [7]; 0% in assay [8]; -2.91% in assay [9].
Take `CN1CC(=O)N(c2cccnc2)CC12CCN(C(=O)C1CCCCC1)C2` (stereo not given): the Percent Effect was 0.868% in assay [1]; 10.7% in assay [2]; 6.75% in assay [3]; 12.8% in assay [4]; -1.74% with Trypanosoma cruzi; -72.9% in assay [5]. In addition, the Percent Effect in assay [6] is 12.3%; in the assay filed under Homo sapiens, 24%; in assay [7], 3.12%; in assay [8], 2.5%; in [9], -2.49%.
Regarding `Cc1cc(C)cc(OCCC(=O)N2CCOCC2c2ncon2)c1` (stereo not given), the Percent Effect in [1] is -7.26%; in assay [2], 2.7%; in [3], -4.41%; in [4], 6.93%; in the assay with Trypanosoma cruzi it was -5.11%; in [5], -1.29%. Moreover, the Percent Effect is -1.62% in [6]; 4.3% in the assay filed under Homo sapiens; 2.97% in assay [7]; 11% in assay [8]; 0.318% in [9].
Consider `Cc1ccc(CC(=O)N2CCOC(c3nc(C(C)(C)C)n[nH]3)C2)cn1` (stereo not given), for which the Percent Effect in assay [1] is -3.58%; in assay [2] it was 12.5%; in assay [3], -9.66%; in [4], 13.3%; with Trypanosoma cruzi, 4.76%; in assay [5] it was -0.442%. The Percent Effect in [6] was 7.72%; in the assay filed under Homo sapiens, 2.71%; in assay [7] it was 3.16%; in [8] it was 5.13%; in assay [9] it was -2.81%.
Consider `COC(=O)C(NC(=O)C(C)C)c1cc(F)ccc1F` (stereo not given), for which the Percent Effect in assay [1] is -3.03%; in assay [2], 10.4%; in assay [3], 3.19%; in assay [4] it was 15.7%; in the assay on Trypanosoma cruzi, -2.43%; in [5], 7.12%. Further, the Percent Effect in assay [6] was 3.38%; in the assay listed under Homo sapiens, 22.8%; in assay [7] it was 2.91%; in assay [8], 9.76%; in assay [9], -4.93%.

These data come from ChEMBL document CHEMBL3988442, “University of Dundee, Small-Polar-MMV Screening Library” (2021).
